Source: PubChem BioAssay (National Center for Advancing Translational Sciences (NCATS))
Hits are enriched below; roughly 2.1% of the tested compounds scored in any of these assays.
A549 tox = Nrf2 qHTS screen for inhibitors: counterscreen for cytotoxicity; AID 504648, 2011; A549 ARE-Fluc cells, CellTiter-Fluor viability, 18-24 h; Potency, µM (titrated, usually from 46 µM), for the others: at the top dose activity change, negative = cytotoxicity, most hits filed as inhibitors; 390,000 compounds, 0.16% hits; note: potency is the fitted concentration of half-maximal effect; % is set by controls: 0 for no effect and ±100 for the full control effect
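A549 ARE_Fluc cells in 5% FBS OPTI-MEM were exposed to compounds in concentration-response for 18-24 h at 37 deg C. Viability was read by CellTiter-Fluor fluorescence (Ex 405/Em 525) after 30 min, before the luciferase read.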
PTAP TSG101 blk = qHTS Assay for Iinhibitors of HIV-1 Budding by Blocking the Interaction of PTAP/TSG101 | Potency, µM (highest dose often 115 µM), for the others: at the highest dose activity change, negative = inhibition, actives largely listed as inhibitors | AID 493005, 2010 | Fluorescence polarization, FITC-PTAP peptide / Tsg101 binding | 340,000 tested, under 10 active; active = well fitted inhibition curve with a large enough effect in the main read-out, with a control signal flat, not every such curve was filed as active; inconclusive = small, poorly fitted or top-dose-only effect, or effect the other way, or a change in a side signal; inactive = no such curve, though single readings can be large or run the other way; note: potency is the fitted concentration of half-maximal effect; % of control where 0% means no effect
Target sequence (Q99816 whole entry, looked up): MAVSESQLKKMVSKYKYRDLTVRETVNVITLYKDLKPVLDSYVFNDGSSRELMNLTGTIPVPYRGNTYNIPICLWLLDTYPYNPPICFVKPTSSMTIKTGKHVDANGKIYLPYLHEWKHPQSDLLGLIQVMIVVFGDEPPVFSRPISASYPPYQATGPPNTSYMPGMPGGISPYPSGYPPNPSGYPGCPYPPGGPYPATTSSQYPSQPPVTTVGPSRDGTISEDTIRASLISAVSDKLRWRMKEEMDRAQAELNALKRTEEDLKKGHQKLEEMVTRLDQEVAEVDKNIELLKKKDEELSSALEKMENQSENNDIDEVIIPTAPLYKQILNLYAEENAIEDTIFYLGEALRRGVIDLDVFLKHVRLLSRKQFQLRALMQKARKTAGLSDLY
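Fluorescence polarization binding of Tsg101 binding domain (10 uM final) to FITC-labeled PTAP peptide (50 nM final) in HEPES pH 7.5 buffer with NaCl, Tween 20, EDTA, TCEP. Compounds added before peptide; binding 20 min at RT.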
Glioma ERSR ind = qHTS for Inducers of the Endoplasmic Reticulum Stress Response (ERSR) in Human Glioma: qHTS; Potency, µM, for inactives: at the highest dose activation, hits mostly activators; 420,000 compounds, 0.02% hits; AID 602332, 2012; U87-MG GRP78 promoter luciferase reporter, 16 h; note: potency is the fitted concentration of half-maximal effect; series mostly up to about 76 µM; % of control where 0% means no effect; nearly all actives have a fitted effect of over 35% in size
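ERSR induction read as luciferase luminescence (Bright-Glo, 10 min at room temperature) in stably transfected human U87-MG glioma cells exposed to compounds for 16 h, using GRP78 as sensor.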
Nrf2 inh = Nrf2 qHTS screen for inhibitors; 360,000 compounds, 2.1% hits; Potency, µM (top dose mostly 46 µM), without a hit: at the highest dose activity change, negative = inhibition, usual class: inhibitors; A549 ARE-Fluc reporter, luciferase luminescence, 18-24 h; note: potency is the fitted concentration of half-maximal effect; % is set by controls: 0 for no effect and ±100 for the full control effect; nearly all actives have a fitted effect of over 60% in size
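A549 ARE_Fluc cells, 5000/well, 5% FBS OPTI-MEM; compounds in dose-response, 18-24 h at 37 °C/5% CO2; CellTiter-Fluor viability read (Ex 405/Em 525), then BugLite luciferase luminescence = Nrf2 activity.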
Nrf2 ARE act = qHTS of Nrf2 Activators | AREc32 ARE-luciferase reporter (MCF7-derived line), luminescence, 24 h | Potency, µM (titrated, usually from 46.1 µM), for the others: at the top dose activation, hits mostly activators | 410,000 compounds, 0.31% hits | AID 624171, 2012; note: potency is the fitted concentration of half-maximal effect; % of control where 0% means no effect; nearly all actives have a fitted effect of over 65% in size
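ARE activation measured as luciferase luminescence (Steady-Glo, 30 min RT) in AREc32_Fluc cells after 24 hr compound exposure at 37 deg C, 5% CO2; cells seeded overnight at 1000/well in OPTI-MEM, 5% FBS.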
miR-21 act = qHTS Assay for Modulators of miRNAs and/orActivators of miR-21; 340,000 tested, under 10 active; Potency, µM (doses to about 38.3 µM), inactives show at the highest dose activity change, positive = activation, actives largely listed as activators; HeLa miR-21 FLuc reporter, luciferase, 48 h;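 note: % of control where 0% means no effect; miR-21 action dims this reporter so a rising signal means less miR-21 action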
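HeLa cells endogenously expressing miR-21, stably carrying CMV-driven firefly luciferase with a downstream miR-21 binding site, 2000 cells/well. Titrations up to approximately 40 uM, 48 hours; luciferase luminescence read.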
* hit, by the source's call; ? = inconclusive; / = not tested or not shown; [ ] = remark or other dose. Unless noted, calls come from the whole dose curve; as a rule, active = well fitted curve in the direction sought with a large enough effect; inconclusive = small, poorly fitted or top-dose-only effect, or another doubt; inactive = no such curve, though single readings can be large; an effect the other way counts as inactive or inconclusive.

SMILES	A549 tox	PTAP TSG101 blk	Glioma ERSR ind	Nrf2 inh	Nrf2 ARE act	miR-21 act
COc1cc2c(cc1NC(=O)c1cccc([N+](=O)[O-])c1)oc1ccccc12	18.4µM*	-10.2%	-0.8%	16.4µM*	9.0%	5.7%
Cc1ccc2c(c1)N(C)/C(=C/c1cccc[n+]1CCO)S2	-21.4%	-0.1%	-2.9%	-15.1%	2.4%	?
Cc1cc(N2CCN(C)CC2)ccc1NC(=O)c1c2c(nc3ccccc13)CCN(Cc1ccccc1)C2	10.3µM*	-0.8%	-14.5%	18.4µM*	28.1%	-26.1%
O=C(/C=C/c1ccccc1)NC(=S)Nc1ccccc1O	-8.5%	-13.0%	-2.4%	2.8%	22.9%	-34.2%
O=C(NCc1cccnc1)c1ccc(COc2ccc(Cl)cc2)cc1	-7.2%	-4.3%	7.2%	23.1µM*	3.2%	10.9%
Cc1oc(-c2cccc(NC(=O)C3CCCN(C)C3)c2)nc1CNC(=O)c1coc2c1C(=O)CCC2 (configuration not stated)	/	/	-5.8%	/	/	/
O=C(CCCN1C(=O)/C(=C/c2ccccc2Cl)SC1=S)NNC(=O)c1ccccc1Cl	-10.1%	0.4%	-13.5%	18.4µM*	-2.2%	?
CCN1CCCC1CNC(=O)c1cnn(-c2nccc(-c3cccs3)n2)c1C1CC1 (configuration not stated)	/	/	-1.5%	/	/	/
COc1cccc(C2(CC(=O)N3CCN(c4ccccn4)CC3)CC(=O)N(C3CCCC3)C2=O)c1 (configuration not stated)	/	/	-2.3%	/	/	/
COC(=O)c1ccsc1NC(=O)CSc1nnnn1Cc1ccccc1	6.0%	-3.6%	0.9%	-6.6%	7.94µM*	-1.1%
O=C1c2ccccc2C(=O)N1c1cnc2ccccc2c1	10.4%	/	/	9.5%	/	/
O=C(NCC(c1cccnc1)N1CCN(c2ccccc2F)CC1)OCc1ccccc1 (configuration not stated)	-21.7%	0.2%	-6.0%	20.6µM*	0.6%	14.5%
CCC(C)c1ccccc1NC(=O)COC(=O)c1ccc2[nH]c3c(c2c1)CCCC3 (configuration not stated)	?	-1.3%	-4.5%	20.6µM*	1.7%[9.22 µM]	24.8%
COC(=O)[C@@]1(Cc2ccc(OC)cc2)[C@@H]2C(=CC(=O)[C@H]2CC(=O)C(=O)N(C)C)CN1C(=O)c1ccccc1	-17.0%	1.2%	-2.2%	?	?	?
O=C(NCC1CCCO1)C(c1cccs1)N(Cc1ccccc1Cl)C(=O)c1ccc(-c2ccccc2)[nH]1 (configuration not stated)	-6.3%	0.7%	-5.0%	23.1µM*	0.2%	9.6%
O=C(NCC(c1ccco1)N1CCN(c2ccccc2F)CC1)c1cccs1 (configuration not stated)	0.1%	0.0%	-0.5%	-3.9%	1.7%	/
O=C(COc1ccc(-c2ccccc2)cc1)Nc1cccnc1	-15.7%	-8.7%	6.9%	16.4µM*	-0.7%	/
O=[N+]([O-])c1ccc(-c2nc(C(Cl)Cl)c3ccccc3n2)cc1	?	2.8%	-3.8%	14.6µM*	3.2%	-4.6%
O=C1CCN(Cc2cccc(C(F)(F)F)c2)CCN1Cc1ccccn1	/	/	-3.4%	/	/	/
O=C(NCCc1csc(-c2ccc(C(F)(F)F)cc2)n1)c1cccs1	-1.7%	-4.0%	2.6%	25.9µM*	0.1%	8.1%
Cc1onc(-c2ccccc2)c1C(=O)OCC(=O)Nc1ccc(Cl)cc1	?	-5.5%	-5.2%	23.1µM*	0.3%	/
Nc1ccc(-c2cnc(N)c(C(=O)c3cccnc3)n2)cn1	?	-0.3%	-3.7%	14.6µM*	-4.0%	/
CNc1sc(C(=O)c2ccc(F)cc2)c(N)c1-c1nc2ccccc2s1	-18.4%	-7.9%	10.4%	11.4%	11.2µM*	-43.9%
CCOc1ccc(S(=O)(=O)N2CCN(C(=S)NCc3ccccc3)CC2)cc1	3.5%	-0.5%	-2.8%	25.9µM*	0.7%	1.6%
O=C(CCl)NCCCN(C(=O)C(Cl)Cl)c1ccc([N+](=O)[O-])cc1	?	-3.9%	-6.1%	?	11.2µM*	26.9%
SMILES	A549 tox	PTAP TSG101 blk	Glioma ERSR ind	Nrf2 inh	Nrf2 ARE act	miR-21 act
Cc1ccc(S(=O)(=O)N2CCN(c3nc(C(N)=O)nc4ccccc34)CC2)cc1	2.0%	/	/	5.5%	/	/
COC(=O)[C@@H]1CCCN1C(=O)c1c(OC)cc(=O)n2c1CCN(Cc1ccc3c(c1)OCCO3)CC2	/	/	1.1%	/	/	/
CC(C)Cn1cc(NC(=O)N2CCN(c3cccc(C(F)(F)F)c3)CC2)c2ccccc2c1=O	-5.2%	/	-2.9%	-16.6%	-0.5%	0.2%
O=C(/C=C/c1ccc(Br)o1)Nc1nccs1	1.5%	1.6%	3.5%	?	6.31µM*	-33.8%
O=C(Nc1cccc(F)c1)C1CCCN(C(=O)c2ccc(Cl)cc2)C1 (configuration not stated)	-11.4%	-1.1%	0.2%	7.31µM*	15.0%	/
C[C@@H]1C[C@@H]2[C@H]3CCC4=CC(=O)C=C[C@]4(C)[C@]3(F)[C@@H](O)C[C@@]2(C)[C@@]1(O)C(=O)CO	/	/	0.2%	/	/	/
O=C(Nc1ccc(F)cc1F)N1CCCN(c2ccc([N+](=O)[O-])cn2)CC1	-18.0%	-1.3%	-4.7%	?	-0.6%	8.1%
CCN1CCCC1CNC(=O)c1cnn(-c2ncc(C)c(-c3ccc(F)cc3)n2)c1C(C)C (configuration not stated)	/	/	-5.3%	/	/	/
CCN(CC)CCC(=O)Nc1cccc2c1C(=O)c1ccccc1C2=O	20.6µM*	-5.0%	?	16.4µM*	-1.6%	?
COc1cc(CC(=O)Nc2nc(-c3ccccc3)c(C(C)=O)s2)cc(OC)c1OC	-11.4%	-8.4%	-3.5%	20.6µM*	0.8%	29.2%
CC1=NN(c2ccccc2)C(=O)/C1=C/C=C/c1ccccc1	6.2%	-1.9%	-1.1%	3.5%	11.2µM*	-2.7%
O=C(NCC1CCC2(CCN(Cc3c[nH]c4ccccc34)CC2)O1)C1CCOCC1 (configuration not stated)	/	/	0.8%	/	/	/
CC1(C)O[C@H]2C[C@@H]3[C@H]4CCC5=CC(=O)CC[C@@]5(C)[C@]4(F)[C@@H](O)C[C@@]3(C)[C@@]2(C(=O)CCl)O1	/	/	-3.6%	/	/	/
COc1cccc(NC(=O)c2ccccc2OCC(=O)Nc2ccc(Br)cc2)c1	/	/	-4.3%	/	/	/
Cc1ccccc1NNC(=O)C(=O)NNc1ccccc1C	5.3%	-9.8%	-0.5%	-1.3%	3.9%	-2.5%
O=[N+]([O-])c1ccc(-c2nc(=S)c3c(o2)CCCC3)cc1	-0.4%	-0.8%	-3.5%	22.8%	0.8%	-25.0%
CCn1c(/C=C/c2ccccc2F)nc2ccccc2c1=O	-0.3%	-1.4%	1.0%	3.8%	2.82µM*	-7.8%
Cc1ccc(OCc2ccc(C(=O)NCc3cccnc3)cc2)cc1C	-18.2%	-0.5%	0.3%	23.1µM*	3.3%	3.5%
